Sfp PPTase inh = Sfp phosphopantetheinyl transferase inhibition; Q9F4F7; hit rate 3.5% among 310,000; AID 1490; Biochemical Sfp PPTase activity, qHTS; Potency, µM, for inactives: largest response in the series, negative = inhibition, most hits filed as inhibitors;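 further: the enzyme is Sfp with the accession as filed and its product quenches rhodamine fluorescence; 0% = enzyme reaction without inhibitor and -100% = no enzyme wells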
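Step 1, compound plus 15 nM Sfp-PPTase, 15 min, room temperature. Step 2, add rhodamine-CoA (5 uM) and BHQ-2-YbbR (12.5 uM). Step 3, read 525/598 nm fluorescence at 0 and 30 min.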
ClpP mod = qHTS Assay for Activators of ClpP | ATP-dependent Clp protease proteolytic subunit (Bacillus subtilis (strain 168)), P80244 | purified B. subtilis ClpP, FRET peptide cleavage, 20 min | Potency, µM (series often up to 57.5 µM), for inactives: at the highest dose activity change, negative = active | hit rate 1.9% among 340,000; active means well fitted falling curve with a large enough effect; inconclusive means small, poorly fitted or top-dose-only effect; inactive means no such curve, though single readings can be large or run the other way; further: the source files actives as falling curves though it sought activators and does not explain the sign; nearly all actives have a fitted effect of over 65% in size
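Purified B. subtilis ClpP, 10 microg/mL final in Tris/HCl pH8 with KCl, BSA, glycerol and Tween-20, cleaved an Abz/nitrotyrosine-quenched decapeptide. Fluorescence (ex 320, em 430) was read at 0 and 20 min at room temperature. Delta was normalized to 5.8 microM ADEP and DMSO/no-enzyme controls.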
VP16 counter = counter-screen for ROR gamma inhibitors: Gal4-VP16 reporter; Drosophila S2 Gal4-VP16 UAS-luciferase, luminescence, 20 h; hit rate 3.5% among 310,000; Potency, µM (titrated, usually from 53.6 µM), without a hit: at the highest dose activity, negative = inhibition, most hits filed as inhibitors;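 further: Gal4-VP16 expression switched on by copper sulfate through the metallothionein promoter; on the % scale 0 is the no-effect control and ±100 the full control effect; nearly all actives have a fitted effect of over 50% in size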
Epigenetic derep = epigenetic control regulation, reporter derepression; Potency, µM (series often up to 53.9 µM), without a hit: at the highest dose GFP activation, hits mostly activators; AID 1865; hit rate 0.2% among 280,000; murine LDR cells, GFP reporter derepression, 30 h; further: % of control where 0% means no effect; nearly all actives have a fitted effect of over 60% in size
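Derepression of a silenced CMV-GFP reporter in murine LDR cells is scored by enumerating GFP-positive cells with a laser-scanning microplate cytometer after 30 hours of treatment at 37 C.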
RORgamma inh = blocks mouse ROR gamma transcriptional activity. P51450. Drosophila S2 Gal4-RORgamma UAS-luciferase reporter, 20 h. Potency, µM (series often up to 53.6 µM), inactives show top-dose activity change, negative = inhibition, hits mostly inhibitors. hit rate 5.4% among 310,000; further: on the % scale 0 is the no-effect control and ±100 the full control effect; nearly all actives have a fitted effect of over 60% in size
Target sequence (P51450 whole entry, looked up, the tested form may be a part): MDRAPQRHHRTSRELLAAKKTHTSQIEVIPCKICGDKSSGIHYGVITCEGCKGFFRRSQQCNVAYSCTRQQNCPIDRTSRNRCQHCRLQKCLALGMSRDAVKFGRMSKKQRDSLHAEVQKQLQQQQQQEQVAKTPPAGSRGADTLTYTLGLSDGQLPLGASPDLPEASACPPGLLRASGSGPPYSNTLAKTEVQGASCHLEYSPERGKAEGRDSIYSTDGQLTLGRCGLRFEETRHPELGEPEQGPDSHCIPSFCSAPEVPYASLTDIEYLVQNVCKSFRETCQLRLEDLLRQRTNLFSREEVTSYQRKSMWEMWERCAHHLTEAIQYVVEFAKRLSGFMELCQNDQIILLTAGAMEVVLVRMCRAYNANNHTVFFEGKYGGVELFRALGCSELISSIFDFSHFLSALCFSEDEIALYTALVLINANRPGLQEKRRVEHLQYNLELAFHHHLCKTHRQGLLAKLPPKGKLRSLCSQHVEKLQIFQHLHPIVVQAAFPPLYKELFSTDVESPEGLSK
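Stably transfected Drosophila Schneider cells are the test system, with ROR gamma fused to Gal4 and luciferase under UAS control; luminescence is read after 20 hr of 700 uM copper sulfate induction at ambient temperature.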
PINK1 modulator = PINK1 expression modulation | PINK1 immunofluorescence, high-content cytometry, 24 h | Potency, µM (series often up to 76.6 µM), for the others: top-dose activation (PINK1 increase), usual class: activators | hit rate 0.2% among 410,000 | AID 624263; active means well fitted activation curve with a large enough effect; inconclusive means small, poorly fitted or top-dose-only effect; cell line not stated here; further: % of control where 0% means no effect; nearly all actives have a fitted effect of over 65% in size
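PINK1 protein level read as immunofluorescence by microplate cytometer in a fixed, stained stable cell line after 24 h exposure to five compound concentrations, with CCCP as control.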
* marks the source's active call; other numbers are inactive results; u = inconclusive; x = no result shown; [ ] = remark or other dose. In the library only some 8.1% were active in any assay of this set; here they are far more common. Unless noted, the call rests on the fitted dose curve; in most records, active means well fitted curve in the direction sought with a large enough effect; inconclusive means small, poorly fitted or top-dose-only effect, or another doubt; inactive means no such curve, though single readings can be large; an effect the other way counts as inactive or inconclusive. Potency means the concentration at half of the fitted maximal effect.

SMILES | Sfp PPTase inh | ClpP mod | VP16 counter | Epigenetic derep | RORgamma inh | PINK1 modulator
CCOc1ccc(C[C@H]2NC(=O)CCSSC[C@@H](C(=O)N3CCC[C@H]3C(=O)N[C@@H](CCCN)C(=O)NCC(N)=O)NC(=O)[C@H](CC(N)=O)NC(=O)[C@H]([C@@H](C)O)NC(=O)[C@H]([C@@H](C)CC)NC2=O)cc1 | -7% | x | -6% | x | -2% | x
CCOC(=O)CN1C(=O)S/C(=C/c2ccco2)C1=O | 28% | 0% | 16% | x | u | -1%
Cc1cc(O)c2c(c1O)C(=O)C(O)=C(O)C2=O | 45µM* | x | -14% | -3% | -44% | x
CC(=O)Nc1ccc(OCC(O)Cn2c(C)nc3ccccc32)cc1 (stereo unspecified) | 3% | -3% | 7.9µM* | 8% | u | 1%
COc1ccc(-n2c(=O)c3c4c(sc3n(Cc3ccccc3)c2=O)CCC4)c(OC)c1 | x | 0% | x | -2% | x | 0%
O=C(NCc1ccco1)c1ccc2c(c1)N(Cc1ccc(F)cc1)C(=O)c1ccccc1S2=O (stereo unspecified) | x | -3% | x | 0% | x | 0%
Cc1ccc(N(Cc2cc3ccccc3[nH]c2=O)C(=O)c2ccco2)c(C)c1 | -9% | -21% | 10% | -1% | -20% | 2%
COc1ccc(/C=c2\s/c(=C/C(=O)c3ccc(C)cc3)[nH]c2=O)c(OC)c1 | -19% | -2% | -79% | 7% | u | u
CCCC(C)(C)C(=O)Nc1ccc(Cl)cc1 | -5% | x | 1% | x | -18% | x
CCCc1cc(=O)[nH]c2nnc(SCCC(C)C)n12 | x | -1% | x | 2% | x | -5%
CCC(C)Sc1nnc(CNC(=O)C23CC4CC(CC(C4)C2)C3)n1C1CCCCC1 (stereo unspecified) | 17% | -1% | u | 0% | 11µM* | 1%
Cn1c(SCC(=O)NCc2ccc(F)cc2)nc2ccccc21 | -8% | 1% | 2% | 0% | -26% | 9%
CN(C)S(=O)(=O)c1ccc(C(=O)NC2CC(=O)N(c3ccc4c(c3)OCCO4)C2)cc1 (stereo unspecified) | x | -1% | x | 8% | x | 0%
COc1cccc(OC)c1C(=O)N1CCN(c2ccccn2)CC1 | -5% | -29% | 1% | 0% | -4% | x
CCCCCc1ccc(C(=O)CCCC)c(=S)[nH]1 | 31% | x | -23% | 0% | 2.5µM* | -2%
C=CCn1c(SCC(=O)N2CCCC2)nc2scc(-c3cccs3)c2c1=O | -10% | -2% | -3% | -1% | 5% | u
CCc1ccc(CNC(=O)c2ccc3nc(C(C)C)oc3c2)cc1 | x | 0% | x | -1% | x | 0%
COc1cccc(C(=O)Nc2nc3ccccc3s2)c1 | 0% | -4% | 14µM* | x | 13µM* | 2%
COc1ccc(-c2[nH]ncc2C(=O)NCc2ccccc2OC)cc1 | x | -2% | x | 0% | x | -1%
CCCCCc1cc(=O)oc2c(C(CCN(CC)CC)c3ccc(OC)cc3)c(OC)cc(OC)c12 (stereo unspecified) | 56µM* | 4% | 8.9µM* | 4% | u | -1%
CCOC(=O)N1CCN(C(=O)c2cn(CC(C)C)c(=O)c3c2c2ccccc2n3C)CC1 | 6% | 25µM* | 0% | 0% | -11% | 18%[38.3 µM]
COCCNC(=O)CSc1nc2ccc(N3CCOCC3)cc2c(=O)n1CCc1ccccc1 | u | -10% | u | 0% | 3.5µM* | 5%[38.3 µM]
COc1cc2c(c(OC)c1OC)-c1c(cc3c(c1OC)OCO3)CC(C)C(C)(O)C2OC(=O)c1ccccc1 (stereo unspecified) | 5% | x | 3% | x | 35% | x
CC(C)(C)C1CCC2(CC1)NC(=S)N(c1ccccc1)N2 (stereo unspecified) | u | 0% | 16µM* | 0% | 10µM* | 0%
CC(Oc1ccccc1F)C(=O)Nc1ccc(-c2nc3ccccc3s2)cc1 (stereo unspecified) | x | 3.2µM* | x | -3% | x | 4%
COc1ccc(CNc2cccc3[nH]c(C(F)(F)F)nc23)cc1OC | u | -9% | -16% | x | 4% | 25µM*
CC(=O)Oc1c(/C=C(\C#N)C(N)=O)[nH]c2ccccc12 | 7% | 25µM* | -9% | 1% | 22% | -1%
Nc1ccc(C(=O)N/N=C/c2c[nH]c3ccccc23)cc1 | -10% | -11% | -6% | x | 8% | 3%
O=C(CSc1nnc(CNC(=O)c2c(F)cccc2Cl)o1)Nc1ccccc1F | x | 0% | x | 2% | x | 1%

High-throughput results deposited in PubChem BioAssay by National Center for Advancing Translational Sciences (NCATS).
